Data on 39 sequences can be found in the supplement of paper PMC10338343.

± gives the standard deviation.

In the first test the test system is EfPiwi piRISC loaded with L1MC piRNA (26 nt). The experiment in a line: pre-steady-state target cleavage rate (min^-1); auxiliary factor: none (no Gtsf1); guide: L1MC piRNA 5'p-UAACUAAAUACUAUGCAAGCUGUAGG; higher = faster piRNA-guided slicing of the target. A digest of the protocol: (§1)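 For Cleave-'n-Seq, a transcribed, DNA-blocked target RNA library […] met 1 nM active affinity-purified piRISC with one synthetic guide at 33 °C for 0–8 or 0–960 min in HEPES–potassium acetate buffer, with or without 500 nM GTSF1 partner protein. Uncleaved targets were sequenced and normalised to depth and weakly complementary targets, with three trials pooled and k3 capped at 0.0001 min^-1. A burst-and-steady-state fit supplied the pre-steady-state cleavage rate.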
As for UCCUGGAUGUCGAAGCUAUAGUAUUUAGUUA, the “pre-steady-state target cleavage rate” value was less than 0.0001.
Same read-out and setting: next, UCCUGGAUGUCGAACGUAUGUUAUUAGUUA: less than 0.0001; UCCUGGAUGUCGAACGAUAGUAUUUGGUUA: less than 0.0001.
On the same count and under the same terms, next, UCCUGGAUGUCGAACGUAAUGUAUUUAGUUA: less than 0.0001.
On to UCCUGGUACAGCUUGGUAAGUAUUUACAAA, for which the “pre-steady-state target cleavage rate” value is less than 0.0001.
Same read-out and setting: next, UCCUGGAUGUCGAUGCAGUAGUAUUUAGUUA: less than 0.0001; UCCUGGUACAGGAAGCAUAGUAUUUAGAAA: less than 0.0001.
The same measure, in the same setting: next, UCCUGGAUGUCGAACGUAUGAAUUUAGAUA: less than 0.0001; UCCUGGAUGUGCAUGCAUAGUAUUUACUUA: less than 0.0001; “UCCUGCUACAGCUUGCAAUCAUAAAUCAAA [g14:g25:cont:t1A]”: less than 0.0001.
The same measure, in the same setting: the same measure for UCCUGGAUGUCGAUGCAUCAGUAUUUAGUUA: less than 0.0001; for UCCUGGAUGUCGAACCCUAGUAUUUAGUUA: less than 0.0001.
As for UCCUGGAUGUCGAAGCAUAGUAUUUACUAA, the “pre-steady-state target cleavage rate” value was less than 0.0001.
Turning to UCCUGGAUGUCGAACGUAUCUAUUUACAUA, the “pre-steady-state target cleavage rate” value is less than 0.0001.
With UCCUGGAUGUGCUUGCAUACAUUUUAGUAA, the “pre-steady-state target cleavage rate” value is less than 0.0001.
In the case of UCCUGGAUGUCGAACGUAUGUGAUUUAGUUA, the “pre-steady-state target cleavage rate” value is less than 0.0001.
Same read-out and setting: the same measure for UCCUGGAUGUCGAACGAUAAUAUUUAGUUA: less than 0.0001.
Still for that read-out and setting: next, UCCUGGAUGUCGAAGCAUACUAAUUAGUUA: less than 0.0001; UCCUGGAUGUCGAAGCAUAGUAUUUAGCUA: less than 0.0001; UCCUGGAUGUCGUUGCAUAGUAUUUAGCUA: less than 0.0001.
Still for that read-out and setting: next, UCCUGGAUGUCGAACGAUACUAUUUAGAUA: less than 0.0001; “UCCUGGUACAGCUUGCAAUCAUAAAUCAAA [g14:g24:cont:t1A]”: less than 0.0001; UCCUGGAUGUCGUUGCAUAGAUAUUAGUUA: less than 0.0001.
In the case of UCCUGGAUCAGCUUGGAUAGUAUUUACAAA, the “pre-steady-state target cleavage rate” value is less than 0.0001.
As for UCCUGGAUGUCGAACGUAAGAAUUUAGUAA, the “pre-steady-state target cleavage rate” value was less than 0.0001.
The same measure, in the same setting: next, UCCUGGAUGUCGAACCUAUGUAUUUAGUUA: less than 0.0001; UCCUGGAUGUCGUUGCAUGUAUUUAGUUA: less than 0.0001; UCCUGGAUGUCGAACGUAUCUAUUCAGUUA: less than 0.0001.
Regarding UCCUGGAUCAGGAAGCAUAGUAUUUUCAAA, the “pre-steady-state target cleavage rate” value is less than 0.0001.
As to UCCUGGAUGUCGAACGAUAUAUUUAGUUA, the “pre-steady-state target cleavage rate” value was less than 0.0001.
The same measure, in the same setting: the same measure for UCCUGGAUGUGCUUGCAUAGUAUCUUAGUUA: 0.0107 ± 0.0064.
On the same count and under the same terms, the same measure for UCCUGCUACAGCUUGCAUACAUUUUAGUAA: less than 0.0001.

The test system of the next test is EfPiwi piRISC loaded with piRNA #1 (26 nt). Nature of the test: pre-steady-state target cleavage rate (min^-1); auxiliary factor: 500 nM Ephydatia muelleri Gtsf1; guide: piRNA #1 5'p-UGAGGUAGUAGGUUGUAUAGUAUCCA; MIWI and MILI are mouse PIWI proteins and EfPiwi is from a freshwater sponge; tags in brackets are library labels; higher = faster piRNA-guided slicing of the target. The essentials:
as §1
As to GGAGACGAUACUAUACAACCUACUACCUUCA, the “pre-steady-state target cleavage rate” value is 0.0163 ± 0.0063.
Same read-out and setting: next, GGAGAGAGAUACUAUACAACCUACUACCUCA: 0.159 ± 0.057.
On the same count and under the same terms, next, GGAGAGGAUACUAUACAACGUACUUCCUCA: 0.00375 ± 0.0013.
With GGAGAGGAAACUAUACAACCUACAACCUCA, the “pre-steady-state target cleavage rate” value stood at 0.00279 ± 0.0019.
On the same count and under the same terms, the same measure for GGAGAGGAUACUAAUCAACCUACUACCUCA: 0.00473 ± 0.0039.
On to “GGAGUGGAUACUAUACAACCUACUAGGAGA [g6:g26:cont:t1A]”, for which the “pre-steady-state target cleavage rate” value worked out at 0.00291 ± 0.0023.
Still for that read-out and setting: the same measure for GGAGACGAUACUAUACAAGCUACUACGUCA: 0.00352 ± 0.0014.
